Assay results published in the supplement of paper PMC11732987, “Enantioselective OTUD7B fragment discovery through chemoproteomics screening and high-throughput optimisation” (Communications Chemistry, 2025).

Legend:
Experiment in all cases: log2 ratio of Biotin-Ahx-Ub-VS probe labelling (fragment/DMSO); higher = less target engagement (more negative = stronger competition), active = hit call of the paper (q ≤ 0.05, log2 ratio ≤ -1)
Conditions in all cases: compound concentration: 200 uM; treatment time: 3 h
USP34 = USP34 (UniProt Q70CQ2)
Summary of the method: (§1)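 Global-median-normalised Spectronaut label-free quantities were compared by unpaired t-test, and values are average log2 ratios of fragment over vehicle. Only proteins with ≥2 unique peptides were used. HEK293T lysate (495 µg per sample) was treated in triplicate with fragment at 200 µM or vehicle for 3 h and then with Biotin-Ahx-Ub-VS at 0.5 µM final for 1 h. Labelled DUBs were then NeutrAvidin-enriched, digested with LysC and trypsin, and run by diaPASEF LC-MS/MS.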

USP36 = biological target: T1, USP36 (UniProt Q9P275)
T1 sequence (whole entry): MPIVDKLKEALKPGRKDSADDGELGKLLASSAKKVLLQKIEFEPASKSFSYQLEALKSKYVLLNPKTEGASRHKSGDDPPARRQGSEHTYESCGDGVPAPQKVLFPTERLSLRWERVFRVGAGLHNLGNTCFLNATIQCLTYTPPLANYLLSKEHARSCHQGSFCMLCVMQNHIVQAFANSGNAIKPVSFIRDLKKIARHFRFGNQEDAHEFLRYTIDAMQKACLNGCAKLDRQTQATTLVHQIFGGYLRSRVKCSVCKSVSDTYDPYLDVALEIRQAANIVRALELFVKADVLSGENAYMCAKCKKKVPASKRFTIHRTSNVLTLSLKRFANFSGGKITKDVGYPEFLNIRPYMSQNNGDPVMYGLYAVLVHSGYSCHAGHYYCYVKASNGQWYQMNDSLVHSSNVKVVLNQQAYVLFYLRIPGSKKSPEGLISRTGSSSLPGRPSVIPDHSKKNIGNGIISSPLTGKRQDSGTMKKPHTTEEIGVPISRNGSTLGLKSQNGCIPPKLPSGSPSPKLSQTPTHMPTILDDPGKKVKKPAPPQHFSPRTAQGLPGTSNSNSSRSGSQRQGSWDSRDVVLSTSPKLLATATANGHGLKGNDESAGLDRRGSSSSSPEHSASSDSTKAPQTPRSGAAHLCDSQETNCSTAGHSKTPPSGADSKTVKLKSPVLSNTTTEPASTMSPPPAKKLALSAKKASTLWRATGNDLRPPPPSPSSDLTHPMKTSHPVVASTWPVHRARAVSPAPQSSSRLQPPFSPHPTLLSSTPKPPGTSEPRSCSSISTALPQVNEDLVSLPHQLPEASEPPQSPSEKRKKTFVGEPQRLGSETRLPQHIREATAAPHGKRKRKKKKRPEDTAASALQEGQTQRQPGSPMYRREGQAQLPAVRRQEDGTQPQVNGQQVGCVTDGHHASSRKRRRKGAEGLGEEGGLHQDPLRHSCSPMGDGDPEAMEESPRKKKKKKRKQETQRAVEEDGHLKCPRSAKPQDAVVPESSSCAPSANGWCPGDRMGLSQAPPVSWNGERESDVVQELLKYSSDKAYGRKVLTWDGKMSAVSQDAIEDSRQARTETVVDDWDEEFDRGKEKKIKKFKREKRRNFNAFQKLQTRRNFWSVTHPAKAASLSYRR
Summary of the method: as §1

USP38 = biological target: T2, USP38 (UniProt Q8NB14)
T2 sequence (whole entry): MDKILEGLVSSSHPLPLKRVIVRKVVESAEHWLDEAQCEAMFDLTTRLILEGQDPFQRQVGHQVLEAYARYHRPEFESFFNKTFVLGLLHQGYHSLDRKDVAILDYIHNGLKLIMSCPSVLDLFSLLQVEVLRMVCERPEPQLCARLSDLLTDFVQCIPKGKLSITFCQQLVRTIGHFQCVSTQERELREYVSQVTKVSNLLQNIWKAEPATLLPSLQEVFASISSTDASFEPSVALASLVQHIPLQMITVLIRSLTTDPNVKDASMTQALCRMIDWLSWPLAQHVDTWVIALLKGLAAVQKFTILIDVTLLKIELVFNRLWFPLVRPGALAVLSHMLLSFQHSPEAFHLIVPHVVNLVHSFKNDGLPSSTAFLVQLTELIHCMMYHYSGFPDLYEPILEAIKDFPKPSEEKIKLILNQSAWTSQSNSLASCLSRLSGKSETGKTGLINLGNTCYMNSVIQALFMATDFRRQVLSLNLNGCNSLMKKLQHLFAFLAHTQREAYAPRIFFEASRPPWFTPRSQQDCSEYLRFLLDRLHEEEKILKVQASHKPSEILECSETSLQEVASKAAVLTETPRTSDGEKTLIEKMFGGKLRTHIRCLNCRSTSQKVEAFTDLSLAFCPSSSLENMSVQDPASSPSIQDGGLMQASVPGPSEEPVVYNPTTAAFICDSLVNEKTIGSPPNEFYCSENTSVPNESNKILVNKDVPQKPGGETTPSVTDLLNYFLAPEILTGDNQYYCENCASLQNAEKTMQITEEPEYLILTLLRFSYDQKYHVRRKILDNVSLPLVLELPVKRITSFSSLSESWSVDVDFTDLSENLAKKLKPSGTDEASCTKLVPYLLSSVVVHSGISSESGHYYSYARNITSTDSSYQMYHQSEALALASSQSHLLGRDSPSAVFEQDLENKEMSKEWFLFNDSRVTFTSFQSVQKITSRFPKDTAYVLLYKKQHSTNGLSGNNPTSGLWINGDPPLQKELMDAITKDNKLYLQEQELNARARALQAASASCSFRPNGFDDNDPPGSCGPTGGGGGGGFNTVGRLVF
Summary of the method: as §1

USP39 = biological target: T3, USP39 (UniProt Q53GS9)
T3 sequence (whole entry): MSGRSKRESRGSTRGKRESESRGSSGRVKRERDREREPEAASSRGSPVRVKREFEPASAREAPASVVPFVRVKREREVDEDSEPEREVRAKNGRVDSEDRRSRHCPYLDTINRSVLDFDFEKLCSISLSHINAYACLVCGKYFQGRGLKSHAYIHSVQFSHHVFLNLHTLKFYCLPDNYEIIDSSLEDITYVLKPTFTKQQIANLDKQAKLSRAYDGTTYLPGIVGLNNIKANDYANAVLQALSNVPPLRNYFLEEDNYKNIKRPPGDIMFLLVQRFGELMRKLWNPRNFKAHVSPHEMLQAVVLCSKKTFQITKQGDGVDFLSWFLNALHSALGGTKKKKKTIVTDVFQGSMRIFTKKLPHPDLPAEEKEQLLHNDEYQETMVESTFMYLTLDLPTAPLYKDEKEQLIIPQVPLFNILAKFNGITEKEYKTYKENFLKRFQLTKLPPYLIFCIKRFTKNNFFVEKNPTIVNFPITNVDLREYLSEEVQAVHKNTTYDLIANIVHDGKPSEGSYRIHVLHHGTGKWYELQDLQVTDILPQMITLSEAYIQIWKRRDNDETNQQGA
Summary of the method: as §1

USP4 = biological target: T4, USP4 (UniProt Q13107)
T4 sequence (whole entry): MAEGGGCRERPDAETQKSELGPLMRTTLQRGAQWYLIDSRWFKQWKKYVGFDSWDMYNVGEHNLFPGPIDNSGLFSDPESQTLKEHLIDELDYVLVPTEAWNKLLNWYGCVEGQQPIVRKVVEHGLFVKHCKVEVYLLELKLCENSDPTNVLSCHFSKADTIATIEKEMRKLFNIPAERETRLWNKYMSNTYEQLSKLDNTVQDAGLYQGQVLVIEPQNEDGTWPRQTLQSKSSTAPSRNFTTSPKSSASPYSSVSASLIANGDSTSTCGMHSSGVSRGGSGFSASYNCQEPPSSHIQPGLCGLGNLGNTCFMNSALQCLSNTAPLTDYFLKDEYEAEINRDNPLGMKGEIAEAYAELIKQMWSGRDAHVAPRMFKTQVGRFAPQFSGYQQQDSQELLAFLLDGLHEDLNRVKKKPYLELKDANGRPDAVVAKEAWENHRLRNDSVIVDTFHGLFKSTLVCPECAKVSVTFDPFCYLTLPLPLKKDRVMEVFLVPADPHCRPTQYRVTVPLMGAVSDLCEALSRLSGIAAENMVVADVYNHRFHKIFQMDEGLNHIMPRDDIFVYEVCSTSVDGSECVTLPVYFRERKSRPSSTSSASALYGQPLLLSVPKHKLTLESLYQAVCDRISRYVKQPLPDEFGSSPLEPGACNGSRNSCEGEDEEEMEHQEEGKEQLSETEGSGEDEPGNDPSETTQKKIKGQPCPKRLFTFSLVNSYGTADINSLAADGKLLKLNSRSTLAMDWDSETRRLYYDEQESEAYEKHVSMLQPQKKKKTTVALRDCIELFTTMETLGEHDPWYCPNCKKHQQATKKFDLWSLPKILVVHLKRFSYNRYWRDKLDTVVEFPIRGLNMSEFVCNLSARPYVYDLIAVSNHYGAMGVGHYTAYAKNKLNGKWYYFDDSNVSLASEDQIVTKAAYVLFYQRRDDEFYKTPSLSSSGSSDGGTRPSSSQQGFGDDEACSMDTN
Summary of the method: as §1

Measured: log2 ratio of Biotin-Ahx-Ub-VS probe labelling

USP34, sequence (Q70CQ2 whole entry, the tested form may be a part): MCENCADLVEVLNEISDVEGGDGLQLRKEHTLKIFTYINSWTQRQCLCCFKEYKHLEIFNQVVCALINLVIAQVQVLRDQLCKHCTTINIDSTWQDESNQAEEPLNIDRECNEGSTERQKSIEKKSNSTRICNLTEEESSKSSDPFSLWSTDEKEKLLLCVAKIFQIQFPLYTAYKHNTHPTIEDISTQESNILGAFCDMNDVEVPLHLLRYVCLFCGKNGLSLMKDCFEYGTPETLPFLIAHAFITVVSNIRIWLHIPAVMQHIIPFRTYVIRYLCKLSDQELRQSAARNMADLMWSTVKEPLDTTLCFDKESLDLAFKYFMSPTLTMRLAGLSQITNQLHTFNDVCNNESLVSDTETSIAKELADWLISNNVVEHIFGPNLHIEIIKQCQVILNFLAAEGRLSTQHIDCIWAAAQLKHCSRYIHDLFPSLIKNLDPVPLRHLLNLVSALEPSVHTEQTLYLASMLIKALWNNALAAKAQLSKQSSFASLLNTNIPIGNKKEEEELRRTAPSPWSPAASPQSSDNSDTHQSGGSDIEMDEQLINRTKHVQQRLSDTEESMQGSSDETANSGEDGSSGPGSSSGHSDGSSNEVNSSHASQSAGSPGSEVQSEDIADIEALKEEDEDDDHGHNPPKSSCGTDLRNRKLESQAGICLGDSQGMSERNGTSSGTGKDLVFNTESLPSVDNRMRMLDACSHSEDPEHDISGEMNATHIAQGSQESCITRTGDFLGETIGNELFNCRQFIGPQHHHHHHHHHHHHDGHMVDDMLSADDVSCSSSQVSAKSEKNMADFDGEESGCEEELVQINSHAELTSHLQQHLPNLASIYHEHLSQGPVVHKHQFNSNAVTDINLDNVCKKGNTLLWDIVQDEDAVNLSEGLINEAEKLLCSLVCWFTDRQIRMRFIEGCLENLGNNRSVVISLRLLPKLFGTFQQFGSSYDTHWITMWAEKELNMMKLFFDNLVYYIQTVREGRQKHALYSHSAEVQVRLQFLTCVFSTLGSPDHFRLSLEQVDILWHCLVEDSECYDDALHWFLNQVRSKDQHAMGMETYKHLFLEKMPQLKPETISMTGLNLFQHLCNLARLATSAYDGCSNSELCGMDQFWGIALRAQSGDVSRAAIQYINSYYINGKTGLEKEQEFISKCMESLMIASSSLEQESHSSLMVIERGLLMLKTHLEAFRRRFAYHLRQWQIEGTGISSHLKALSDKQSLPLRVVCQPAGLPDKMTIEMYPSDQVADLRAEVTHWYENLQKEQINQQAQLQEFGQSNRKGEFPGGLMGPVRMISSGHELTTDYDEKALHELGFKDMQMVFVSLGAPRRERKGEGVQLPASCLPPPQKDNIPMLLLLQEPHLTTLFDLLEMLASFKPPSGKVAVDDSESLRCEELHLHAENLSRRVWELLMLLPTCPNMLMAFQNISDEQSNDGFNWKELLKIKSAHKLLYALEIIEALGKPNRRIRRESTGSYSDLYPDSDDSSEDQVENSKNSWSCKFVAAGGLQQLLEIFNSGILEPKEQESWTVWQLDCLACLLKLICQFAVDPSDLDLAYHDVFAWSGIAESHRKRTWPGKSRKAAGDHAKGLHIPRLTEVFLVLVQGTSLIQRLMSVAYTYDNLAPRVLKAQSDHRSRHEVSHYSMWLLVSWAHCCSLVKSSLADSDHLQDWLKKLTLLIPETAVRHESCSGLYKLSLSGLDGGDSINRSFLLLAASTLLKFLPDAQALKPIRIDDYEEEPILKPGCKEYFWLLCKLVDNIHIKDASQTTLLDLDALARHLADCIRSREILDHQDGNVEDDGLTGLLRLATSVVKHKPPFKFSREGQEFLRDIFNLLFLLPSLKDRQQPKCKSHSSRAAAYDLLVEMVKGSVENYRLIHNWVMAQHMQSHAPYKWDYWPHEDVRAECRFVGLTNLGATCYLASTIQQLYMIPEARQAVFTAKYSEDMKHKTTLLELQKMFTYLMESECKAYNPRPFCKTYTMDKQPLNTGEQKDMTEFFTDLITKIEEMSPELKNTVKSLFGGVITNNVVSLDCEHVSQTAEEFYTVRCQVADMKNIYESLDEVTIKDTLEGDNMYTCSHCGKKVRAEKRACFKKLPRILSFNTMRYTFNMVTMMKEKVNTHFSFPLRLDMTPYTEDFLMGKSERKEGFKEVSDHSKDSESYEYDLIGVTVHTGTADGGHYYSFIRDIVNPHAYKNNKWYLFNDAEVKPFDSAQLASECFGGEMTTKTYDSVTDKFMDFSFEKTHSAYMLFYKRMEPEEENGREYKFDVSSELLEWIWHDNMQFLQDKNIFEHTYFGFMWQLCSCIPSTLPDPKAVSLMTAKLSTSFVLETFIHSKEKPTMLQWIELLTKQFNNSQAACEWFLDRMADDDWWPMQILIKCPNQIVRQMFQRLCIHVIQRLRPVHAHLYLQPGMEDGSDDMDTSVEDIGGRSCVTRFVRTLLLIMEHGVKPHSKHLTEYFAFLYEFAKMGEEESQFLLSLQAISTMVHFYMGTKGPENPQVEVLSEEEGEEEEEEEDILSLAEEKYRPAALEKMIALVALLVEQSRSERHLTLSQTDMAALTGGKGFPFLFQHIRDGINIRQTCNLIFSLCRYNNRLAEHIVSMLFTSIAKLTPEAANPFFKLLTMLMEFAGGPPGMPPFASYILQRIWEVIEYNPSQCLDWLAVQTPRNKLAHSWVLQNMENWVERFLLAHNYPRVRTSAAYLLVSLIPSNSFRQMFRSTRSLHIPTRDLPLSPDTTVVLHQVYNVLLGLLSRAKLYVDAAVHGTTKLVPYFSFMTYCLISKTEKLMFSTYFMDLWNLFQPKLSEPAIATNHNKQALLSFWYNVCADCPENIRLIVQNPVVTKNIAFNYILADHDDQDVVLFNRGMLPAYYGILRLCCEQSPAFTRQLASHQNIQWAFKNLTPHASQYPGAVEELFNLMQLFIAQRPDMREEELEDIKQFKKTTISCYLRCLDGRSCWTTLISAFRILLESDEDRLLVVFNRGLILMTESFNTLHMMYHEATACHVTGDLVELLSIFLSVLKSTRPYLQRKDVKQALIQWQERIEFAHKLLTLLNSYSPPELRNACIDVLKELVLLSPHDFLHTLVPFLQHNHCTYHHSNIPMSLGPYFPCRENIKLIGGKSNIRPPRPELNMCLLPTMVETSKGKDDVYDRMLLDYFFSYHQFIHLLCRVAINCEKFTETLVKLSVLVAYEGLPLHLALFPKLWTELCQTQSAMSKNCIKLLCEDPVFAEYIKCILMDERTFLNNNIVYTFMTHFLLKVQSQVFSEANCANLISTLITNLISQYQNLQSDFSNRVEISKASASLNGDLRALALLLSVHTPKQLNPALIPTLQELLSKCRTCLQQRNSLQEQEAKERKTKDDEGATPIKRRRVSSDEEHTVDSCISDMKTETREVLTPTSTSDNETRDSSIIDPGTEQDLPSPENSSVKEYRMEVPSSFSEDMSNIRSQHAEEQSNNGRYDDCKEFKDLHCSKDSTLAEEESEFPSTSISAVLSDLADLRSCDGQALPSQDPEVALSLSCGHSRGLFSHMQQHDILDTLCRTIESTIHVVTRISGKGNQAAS

COCC1C=CCCN1C(=O)CCl (stereo not given)
inactive: USP34 -0.0902 | USP36 -0.00282 | USP38 -0.157 | USP39 -0.196 | USP4 -0.211
